According to PubChem BioAssay (EPA / NIEHS):
Results filed as inconclusive are left out. Calls of active or inactive are those of the source. How the source made its calls: active means hit-call score of the fitted dose curve at least 0.9, where 1 is the maximum; inconclusive means response in the unintended direction; inactive means score below 0.9.

The molecules below were run against AR (gene 367) (UniProt P10275) (assay: ACEA_AR_antagonist_80hr: ACEA Biosciences xCELLigence Real-Time Cell Analysis on Androgen Receptor Antagonism for Proliferation (AID 2283787);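 further: 22Rv1 human prostate cancer cells with growth followed by electrical impedance; hits lower the impedance growth signal relative to DMSO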).
Summary of the method: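 22Rv1 cells in assay medium, growth tracked by electrical impedance; compounds eight-point 1:4 dilutions from 100 uM final, duplicate plates. Endpoint at 80 h; loss of signal versus DMSO.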

Chain of AR (gene 367) (P10275 whole entry, looked up): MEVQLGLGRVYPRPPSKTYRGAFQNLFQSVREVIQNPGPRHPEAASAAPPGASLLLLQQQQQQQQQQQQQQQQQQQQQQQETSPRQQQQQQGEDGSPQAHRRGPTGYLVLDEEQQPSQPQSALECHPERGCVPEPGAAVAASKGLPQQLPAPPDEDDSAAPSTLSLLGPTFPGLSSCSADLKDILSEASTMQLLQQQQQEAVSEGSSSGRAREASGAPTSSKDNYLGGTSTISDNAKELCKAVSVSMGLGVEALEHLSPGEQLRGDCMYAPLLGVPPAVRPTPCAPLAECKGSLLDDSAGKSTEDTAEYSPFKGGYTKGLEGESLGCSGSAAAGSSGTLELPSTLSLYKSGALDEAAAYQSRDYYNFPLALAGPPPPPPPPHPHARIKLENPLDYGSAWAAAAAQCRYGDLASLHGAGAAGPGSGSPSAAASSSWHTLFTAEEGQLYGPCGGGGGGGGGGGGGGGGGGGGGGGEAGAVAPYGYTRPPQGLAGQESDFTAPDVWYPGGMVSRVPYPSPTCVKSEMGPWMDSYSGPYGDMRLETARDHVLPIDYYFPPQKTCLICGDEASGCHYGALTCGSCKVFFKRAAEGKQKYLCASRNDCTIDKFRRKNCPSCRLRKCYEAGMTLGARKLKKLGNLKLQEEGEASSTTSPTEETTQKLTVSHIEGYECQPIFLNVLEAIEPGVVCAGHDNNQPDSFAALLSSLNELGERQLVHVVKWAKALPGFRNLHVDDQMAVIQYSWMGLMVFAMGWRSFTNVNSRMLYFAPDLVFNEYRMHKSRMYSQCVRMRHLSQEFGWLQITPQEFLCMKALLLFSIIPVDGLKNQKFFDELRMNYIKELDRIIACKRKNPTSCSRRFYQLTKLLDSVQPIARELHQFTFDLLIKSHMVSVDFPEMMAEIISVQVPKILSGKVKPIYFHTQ

Row | Structure (SMILES) | AC50 | outcome
1 | CO[C@@H]1[C@H](OC(=O)NC(=O)CCl)CC[C@]2(CO2)[C@H]1[C@@]1(C)O[C@@H]1CC=C(C)C | 12.6 µM (active) | –
2 | COC(=O)Nc1nc2ccccc2[nH]1 | 19.6 µM (active) | –
3 | CC(C)(OOC(C)(C)c1ccccc1)c1ccccc1 | 26.6 µM (active) | –
4 | O=C(Nc1ccccc1)c1ccccc1I | – | inactive
5 | C[C@]12C=CC3=C4CCC(=O)C=C4CC[C@H]3[C@@H]1CC[C@@H]2O | – | inactive

The molecules below were run against Estrogen receptor beta (Homo sapiens) (UniProt Q92731) (assay: ATG_hERb_XSP1: Attagene TRANS-FACTORIAL Multi-Species (XSP1) HepG2 Assay for human Estrogen Receptor (ESR2) (AID 2283788)).
Summary of the method: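 HepG2 cells transiently transfected with GAL4-UAS multiplexed reporter units, 3 nM 6-alpha-fluorotestosterone present; 24 h exposure. Reporter mRNA measured by RT-PCR, fluorescent labelling and capillary electrophoresis; gain of signal fitted against DMSO.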

Chain of Estrogen receptor beta (Homo sapiens) (Q92731 whole entry, looked up, the tested form may be a part): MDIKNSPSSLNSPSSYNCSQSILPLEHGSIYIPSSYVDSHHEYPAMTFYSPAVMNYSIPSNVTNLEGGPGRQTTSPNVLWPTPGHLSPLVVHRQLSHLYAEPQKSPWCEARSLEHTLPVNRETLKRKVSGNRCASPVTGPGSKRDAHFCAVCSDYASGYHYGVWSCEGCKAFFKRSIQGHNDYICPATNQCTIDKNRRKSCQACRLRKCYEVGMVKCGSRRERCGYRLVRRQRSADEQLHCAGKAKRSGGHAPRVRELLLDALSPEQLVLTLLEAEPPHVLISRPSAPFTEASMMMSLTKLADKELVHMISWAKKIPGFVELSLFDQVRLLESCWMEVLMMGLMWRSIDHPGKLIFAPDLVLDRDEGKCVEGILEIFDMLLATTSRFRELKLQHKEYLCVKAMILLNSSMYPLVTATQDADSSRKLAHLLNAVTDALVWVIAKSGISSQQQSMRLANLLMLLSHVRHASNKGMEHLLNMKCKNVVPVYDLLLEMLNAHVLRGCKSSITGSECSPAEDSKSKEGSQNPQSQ

Row | Structure (SMILES) | outcome
6 | Clc1ccc(C(c2ccc(Cl)cc2)C(Cl)(Cl)Cl)cc1 | inactive
7 | CCCCCOC(=O)c1ccccc1C(=O)OCCCCC | inactive
8 | C[C@]12C=CC3=C4CCC(=O)C=C4CC[C@H]3[C@@H]1CC[C@@H]2O | inactive
